Hits are enriched below; roughly 0.47% of the tested compounds scored in any of these assays.
AID inhibitor – Primary qHTS assay for inhibitors of Activation Induced Cytidine Deaminase (AID): AID signal. AID deamination FRET fluorescence, UDG-coupled, 4 h. Potency, µM (top dose mostly 115 µM), usual class: inhibitors. 91,000 tested, 0.32% active; also: nearly all actives have a fitted effect of over 25% in size
Target sequence (Q9GZX7 whole entry, looked up): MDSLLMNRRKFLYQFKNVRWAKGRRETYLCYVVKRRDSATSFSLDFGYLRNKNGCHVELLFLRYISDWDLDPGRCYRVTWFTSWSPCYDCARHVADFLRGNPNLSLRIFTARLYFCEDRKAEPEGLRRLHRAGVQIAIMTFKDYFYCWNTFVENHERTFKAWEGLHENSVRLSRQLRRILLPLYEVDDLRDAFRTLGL
UDG counterscr – Primary qHTS assay for inhibitors of Activation Induced Cytidine Deaminase (AID): UDG Counterscreen signal. Uracil-DNA glycosylase. 91,000 tested, 0.14% active. FRET deamination/UDG coupled assay, UDG read, 4 h. Potency, µM (doses to about 115 µM), without a hit: at the top dose activity change, negative = inhibition, actives largely listed as inhibitors; also: nearly all actives have a fitted effect of over 65% in size
An asterisk follows results filed as active; i = inactive; ? = inconclusive; [ ] = dose if it differs, or a comment. Calls follow the shape of the dose curve; as a rule, active = well fitted curve in the direction sought with a large enough effect; inconclusive = small, poorly fitted or top-dose-only effect, or another doubt; inactive = no such curve, though single readings can be large; an effect the other way counts as inactive or inconclusive. % is scaled to controls: 0 for no effect and ±100 for the full control effect; potency is read from the fitted curve at half-maximal effect.

SMILES | AID inhibitor | UDG counterscr
Cc1ccc(-c2csc(Nc3ccc(S(=O)(=O)Nc4nc(C)cc(C)n4)cc3)n2)cc1 | i | ?
Cc1ccc(C)c(-c2csc(Nc3ccc(S(=O)(=O)Nc4nc(C)cc(C)n4)cc3)n2)c1 | ? | 89µM*
Cc1oc(-c2cccc(Cl)c2)nc1CN1CCC(C(=O)NCCCN2CCN(c3ccccc3F)CC2)CC1 | i | -6%
Cc1ccc(C)c(N2CCN(C(=O)Cn3nc(Cc4cccnc4)c4ccccc4c3=O)CC2)c1 | 71µM* | -6%[57.5 µM]
CCOC(=O)c1ccc2[nH]c(CSCC(=O)Nc3cc(C)cc(C)c3)cc(=O)c2c1 | i | 1%
NCC(O)c1ccc(O)c(O)c1 (stereo not given) | i | -2%
COc1ccc2nc(/C(C#N)=C\c3ccco3)[nH]c2c1 | i | -5%
COc1cccc(CNC(=O)C2CCCN(c3nc4ccccc4n4cccc34)C2)c1 (stereo not given) | i | -6%[57.5 µM]
CC(C)(C)C1CCc2c(sc(NC(=O)c3ccccc3F)c2C(=O)NCc2ccco2)C1 (stereo not given) | 11µM* | -12%
Fc1ccc(NCc2ccccc2F)cc1 | i | 3%
Cc1ccc2nc(N3C(=O)C(O)=C(C(=O)c4ccco4)C3c3ccc(O)cc3)sc2c1 (stereo not given) | i | 2%
Cc1cc(C)c(C(=O)COC(=O)c2ccc(N3CCCC3=O)cc2)cc1C | i | -10%
CC1CCCCN1S(=O)(=O)c1cc2c3c(c1)CC(=O)N3CCC2 (stereo not given) | ? | 89µM*
CC(C)c1ccc(C(=O)N2CCN(C/C=C/c3ccccc3)CC2)cc1 | i | -2%
COc1ccc(S(=O)(=O)N2CCn3cccc3C2c2ccccc2)cc1 (stereo not given) | i | ?
CCCCCc1ccc(-c2ccc(C(=O)O)cc2)cc1 | i | -6%
CCN(CC)C(=O)c1ccc2c(c1)N(Cc1c(F)cccc1Cl)C(=O)c1ccccc1S2 | 71µM* | -21%
COc1ccc(-c2noc(N3CCC(C(=O)N4CCN(c5ccccc5OC)CC4)CC3)n2)cc1 | i | ?
Cc1nc2nc(SCC(=O)NCc3ccccc3Cl)nn2c(C)c1Cc1ccccc1 | ? | 0%
Cc1cccc(C(=O)Nc2ccc3oc(=O)ccc3c2)c1 | i | 47%
COc1ccc(NC(=O)CN(Cc2ccccc2)S(=O)(=O)c2ccc(C)cc2)cc1Cl | i | 89µM*
CCCn1cc(S(=O)(=O)c2ccc(C)cc2)c(=O)c2cc(OC)c(OC)cc21 | i | -6%
COc1cc(C2CC(=O)Nc3n[nH]c(Nc4ccccc4)c32)cc(OC)c1OC (stereo not given) | i | -2%
CC(C)(C)c1ccc(OCc2nc3ccccc3n2CCOc2ccccc2)cc1 | 32µM* | -16%
COc1ccc(C(=O)Nc2ccc(NC(=O)c3cccs3)cc2)cc1OC | 63µM* | -19%
SMILES | AID inhibitor | UDG counterscr
Cc1cc(C)cc(OCC(=O)N(Cc2cccs2)c2ccc(Cl)cc2)c1 | 22µM* | -5%
Cc1ccc(Cn2ccnc2SCC(=O)Nc2ccc3c(c2)OCO3)cc1 | 79µM* | ?
O=S1(=O)c2ccccc2N(Cc2ccc(Cl)cc2)c2ccccc21 | 79µM* | -29%
Cc1c(C)c2ccc(OCC(=O)NCCN(C)C)c(C)c2oc1=O | i | 5%
CCC1CCCCN1S(=O)(=O)c1cc2c3c(c1)CC(=O)N3CCC2 (stereo not given) | i | 89µM*
CCC(NC(C)C)C(O)c1ccc(O)c(O)c1 (stereo not given) | 45µM* | -12%
Nc1ccccc1C(=O)NCCc1ccccc1 | i | -1%
O=C(CCc1ncc(-c2ccccc2Cl)o1)NCC1CCCO1 (stereo not given) | i | -2%
Cc1ccc(NC(=O)COc2ccc(-c3nn(C)c(=O)c4ccccc34)cc2)cc1 | ? | 4%
C/C(=N/Nc1ccc([N+](=O)[O-])cc1)c1ccccn1 | i | -8%
Cc1oc(-c2cccs2)nc1CN1CCNC(=O)C1 | i | 1%
c1ccc(-c2nc(NCCN3CCOCC3)c3ccccc3n2)cc1 | i | 1%
CN(C)/C=C/C(=O)c1ccc[nH]1 | i | 2%
COc1ccc(-c2nc3ccccc3n2Cc2ccc(C(C)C)cc2)cc1 | ? | -4%
Cc1ccc(Cl)cc1N1CCN(C(=O)C2CCN(Cc3nc(-c4ccc(Cl)cc4)oc3C)CC2)CC1 | ? | 89µM*
COc1ccc(Cl)cc1NC(=O)CSC1=Nc2ccccc2C2=NC(CC(=O)NC3CCCCC3)C(=O)N12 (stereo not given) | 32µM* | 11%
Cc1ccc2oc(C(=O)Nc3ccc(C(N)=O)cc3)cc(=O)c2c1 | i | 2%
COCCNC(=O)c1ccc2c(c1)N(Cc1c(F)cccc1Cl)C(=O)c1ccccc1S2 | i | -11%
CC(Nc1ccc2oc(C3CC3)nc2c1)C(=O)NC(=O)NC1CC1 (stereo not given) | i | -7%
CCn1cc2nc(SCc3ccc(F)cc3)n(CCc3ccccc3)c(=O)c2n1 | 35µM* | -14%
CCOc1ccc(-n2nnnc2CNS(C)(=O)=O)cc1 | i | 1%
O=C(Nc1cc(C(F)(F)F)ccc1Cl)/C(=C/c1ccc(F)cc1)c1ccc(-c2ccccc2)cc1 | i | -6%
N#Cc1cccc(NS(N)(=O)=O)c1 | i | 7%
CCc1ccc(NC(=O)c2oc3c(c2C)-c2[nH]ncc2CC3)cc1 | ? | -17%[57.5 µM]
CC(C)(C)c1ccc(CSc2nc3c(c(=O)[nH]2)CCCC3)cc1 | i | 79µM*
SMILES | AID inhibitor | UDG counterscr
CC(C)CCn1c(C2CC(=O)N(Cc3ccc(F)cc3)C2)nc2ccccc21 (stereo not given) | i | -1%
Cc1ccc(-n2[nH]c(CSc3nnnn3-c3ccccc3)cc2=O)cc1 | i | 89µM*
COc1ccc2oc(C)c(C(=O)OC(C)C)c2c1 | i | -6%
N#Cc1nc(C2CC2)oc1N1CCN(C(=O)c2cccnc2)CC1 | i | 5%
CN(C)CCCNc1cc(N2CCN(C3CCCCC3)CC2)c2noc3c2c1C(=O)c1ccccc1-3 | 40µM* | 31%
COC(=O)c1ccc(NC(=O)CN(Cc2ccccc2)S(=O)(=O)c2ccc(C)cc2)cc1 | i | 22%
COc1ccccc1NC(=O)Cn1nc(-c2ccc(C)cc2)c2c(c1=O)CCCC2 | ? | 5%
Cc1cccc(OCC(=O)Nc2cc(-c3nn(C)c(=O)c4ccccc34)ccc2N2CCOCC2)c1 | ? | 89µM*
Nc1nn(Cc2ccccc2F)cc1Br | i | 4%
CS(=O)(=O)Cc1ccc(CNCc2cccc3ccccc23)cc1 | i | 0%
CCOC(=O)c1c(C)[nH]c(CCC(=O)NCc2ccccc2Cl)c1C | i | 5%[57.5 µM]
Cc1ccc(C)c(-c2ccc(=O)n(Cc3ccc(F)cc3Cl)n2)c1 | 32µM* | ?
COC(=O)c1ccc(/C=C/c2cccc(C#N)c2)nc1 | i | 2%

Bioassay records deposited in PubChem BioAssay by National Center for Advancing Translational Sciences (NCATS).
